SMILES strings stand for the structures. Inconclusive results are not listed. The source made the active and inactive calls. Calls come from the whole dose curve; as a rule, active = well fitted inhibition curve with a large enough effect; inconclusive = small, poorly fitted or top-dose-only effect; inactive = flat fitted curve, though single readings scatter.
Potency is the fitted concentration of half-maximal effect.

This assay is described as follows: BET inhibitor-based combinations targeting novel dependencies in MECOM-rearranged (r) AML: AML-194 cell line (AID 2202237; note: nearly all actives have a fitted effect of over 40% in size;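 for viability (% of control): plate controls were vehicle wells for no effect and wells without cells for full effect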). Conditions: AML-194 (MECOM-r AML) viability, CellTiter-Glo, 48 h; series mostly up to 46 µM; viability (% of control): at the top concentration. The source says: Ecotropic viral insertion site 1 (EVI1) is located on chromosome 3q26.2 as part of the MECOM (MDS and EVI1 complex) locus. Under normal hematopoiesis, EVI1 is a regulator of hematopoietic stem cell maintenance and self-renewal and EVI1 levels decrease as the cells differentiate. In approximately 5-10% of de novo acute myeloid leukemia (AML) EVI1 is aberrantly expressed, including Chromosomal inv(3)(q21;q26.2) or t(3;3)(q21;q26.2) alterations (MECOM-r) that account for about 50% of AML with EVI1 overexpression 31. AMLs with high levels of EVI1 have a poor prognosis and an overall survival time averaging between 10-14 months. EVI1 overexpression confers resistance in leukemia cells, highlighting the need to develop new targeted therapies for EVI1 overexpressing AMLs.
Here, we performed an unbiased chemical drug screening by evaluating the single agent activity of a collection of 2,480 oncology-focused, approved and investigational drugs (NCATS Mechanism Interrogation Plates, MIPE v5.0) against a panel of seven AML cell lines. These included four MECOM-r cell-lines (AML-191, AML-194, UCSD-AML1 and HNT-34) and three non-MECOM-r AMLs (MV4-11, OCI-AML3 and SET-2). Exploiting the mechanistic redundancy built in the library, we identified target-level sensitivities in MECOM-r AML cells and relative activity as compared to other AML subtypes.
A collection of 2480 mechanistically annotated dugs (MIPE v5.0) was used to screen four 3q26.2 rearranged AML cell lines and three non-3q26.2 rearranged AML cell lines. This library purposely exploits redundancy by including multiple inhibitors of key onco-targets, while simultaneously encompassing mechanistic diversity, targeting more than 800 distinct mechanisms of action. Briefly, cells were seeded in 5 uL of growth media using a Multidrop Combi dispenser into 1536 well white polystyrene tissue culture treated plates (Corning) at a density of 500cells/well. For each cell-line, for each of the 2480 drugs in MIPE v5.0 library, an 11-point dose curve was generated via a 1536 pin-tool. Plates were incubated for 48 hr at standard incubator conditions, covered by a stainless steel gasketed lid to prevent evaporation. Cell viability was determined by luminescence based, Cell Titer Glo assay (Promega). In detail, 3 uL of Cell Titer Glo were added to each well and plates were incubated at room temperature for 15 min with a stainless-steel lid in place. Luminescence readings were taken using a Viewlux (PerkinElmer) with a 2 s exposure time per plate. Compound dose-response curves were normalized to DMSO and empty well controls on each plate. Quantitative drug activity data from dose-response curves was determined utilizing area Under the Curve (AUC) and Z-transformed AUC (Z-AUC, a mean-centering transformation applied to each individual cell-line screened).
On the technique in general: In ATP-based viability assays light output follows the ATP content of the culture.
On to `CCOc1ccc(Nc2nc(-c3c(C)nc4ccccn34)cs2)cc1`, for which the Potency is 0.332 µM (active).

On to `CN(N=O)C(=O)N[C@@H]1[C@@H](O)[C@H](O)[C@@H](CO)O[C@@H]1O`, for which the “viability (% of control)” value is 88.1% (inactive).

With `O=C(Nc1ccc2c(c1)CCN(Cc1ncn[nH]1)C2)c1ccccc1-c1ccc(C(F)(F)F)cc1`, the “viability (% of control)” value was 114% (inactive). In the case of `COc1ccc(Cc2ccc(NC(N)=O)cc2)cc1-c1cccc(Cl)c1`, the “viability (% of control)” value was 101% (inactive). The same measure, in the same setting: the same measure for `CC(C)NC(=O)N1CC[C@H](N=C2Nc3cc(F)ccc3N(CC(F)F)c3ccc(Cl)cc32)C1`: 93.8% [at 8.46 µM] (inactive); for `CCOC(=O)O[C@]1(C(=O)OCCl)CC[C@H]2[C@@H]3CCC4=CC(=O)C=C[C@]4(C)[C@H]3[C@@H](O)C[C@@]21C`: 82.9% (inactive). As for `COc1cc2c(Oc3ccc4[nH]c(C)cc4c3F)ncnc2cc1OCCCN1CCCC1`, the Potency is 10.5 µM (active). `O=C(O)c1ccc2cc(-c3ccc(O)c(C45CC6CC(CC(C6)C4)C5)c3)ccc2c1`: the Potency is 1.05 µM (active). For the molecule `NC1=N[C@H]2[C@H](CS[C@H]2CCCCC(=O)O)N1`, the “viability (% of control)” value is 89.8% [at 15.6 µM] (inactive).

`CCc1cc(Nc2nccc(-c3c(-c4ccc(OC)c(C(=O)Nc5c(F)cccc5F)c4)nc4ccccn34)n2)c(OC)cc1N1CCC(N2CCN(S(C)(=O)=O)CC2)CC1`: the Potency was 11.8 µM (active).

Take `COc1ccc(N(C)c2nc(C)nc3ccccc23)cc1`: the Potency was 0.0105 µM (active). As for `CC(C)n1nc(-c2cc3cc(O)ccc3[nH]2)c2c(N)ncnc21`, the Potency was 0.417 µM (active). For the molecule `COc1c(N2CCNC(C)C2)c(F)cc2c(=O)c(C(=O)O)cn(C3CC3)c12` (stereo not given), the “viability (% of control)” value was 97.8% (inactive).

Turning to `COc1cc2c(Nc3ccc(NC(=O)c4ccccc4)cc3)ncnc2cc1OCCCN1CCOCC1`, the Potency is 23.5 µM (active). For the molecule `CCC(C)N(C)C(=O)c1cc2ccccc2c(-c2ccccc2Cl)n1` (stereo not given), the “viability (% of control)” value was 91.3% (inactive).

For `N#Cc1c(NC(=O)c2cccc3ccccc23)sc2c1CCCC2`, the Potency is 0.332 µM (active). The same measure, in the same setting: for `N#C[C@@H]1C[C@@H]2C[C@@H]2N1C(=O)[C@@H](N)C12CC3CC(CC(O)(C3)C1)C2` the value was 14.8 µM (active). With `COc1cccc(OC)c1-c1cc(C(=O)NC2(C(=O)O)C3CC4CC(C3)CC2C4)nn1-c1ccnc2cc(Cl)ccc12` (stereo not given), the “viability (% of control)” value was 105% (inactive).

Consider `CC1=C(C)C(=O)C(C(CCCCCC(=O)O)c2ccccc2)=C(C)C1=O` (stereo not given), for which the “viability (% of control)” value is 111% (inactive). Regarding `CCC(C)(C)c1ccc(CC(C)CN2C[C@@H](C)O[C@@H](C)C2)cc1` (stereo not given in full), the “viability (% of control)” value is 89.3% (inactive). Consider `O=c1[nH]c(=O)n([C@H]2C[C@H](O)[C@@H](CO)O2)cc1I`, for which the Potency is 16.6 µM (active).

As for `NS(=O)(=O)c1cc2c(cc1Cl)NC(C(Cl)Cl)NS2(=O)=O` (stereo not given), the “viability (% of control)” value was 94.9% (inactive).

Consider `NCCc1cnc[nH]1`, for which the “viability (% of control)” value was 87.5% (inactive). Take `Cc1ccc(NC(=O)C2(c3ccc4c(c3)OC(F)(F)O4)CC2)nc1-c1cccc(C(=O)O)c1`: the “viability (% of control)” value is 92.1% (inactive).

For `OCc1ccc(-c2ccc(-c3ccc(CO)s3)o2)s1`, the Potency was 26.3 µM (active). As to `NCCCC(N)(C(=O)O)C(F)F` (stereo not given), the “viability (% of control)” value was 111% (inactive). Still for that read-out and setting: the same measure for `O=c1c(O)c(-c2ccc(O)c(O)c2)oc2cc(O)cc(O)c12`: 114% (inactive); for `CCCNC(=O)Nc1ccc(Oc2ncnc3cc(OC)c(OC)cc23)cc1Cl`: 102% (inactive).

As to `CCN(CC)CCCC(C)Nc1nc(C)cc(Nc2ccc3nc(C)cc(N)c3c2)n1` (stereo not given), the “viability (% of control)” value is 106% (inactive). Still for that read-out and setting: for `CC1=C(C(=O)Nc2cc3cn[nH]c3cc2F)C(c2ccc(C(F)(F)F)cc2)CC(=O)N1` (stereo not given) the value was 88.1% (inactive); for `COc1ccc2cc(OCC3(C(=O)O)CN(C(=O)c4ccc(F)cc4)C3)ccc2c1`, 108% (inactive). Turning to `COc1cc2c(Oc3ccc(-c4cnc(Nc5ccc(F)cc5)n(C)c4=O)cc3F)ccnc2cc1OCCCN1CCOCC1`, the Potency was 5.25 µM (active). For `COc1cccc(-c2cc(F)ccc2C2Cc3nc(N)nc(C)c3C(=O)N2)n1` (stereo not given), the Potency was 0.0934 µM (active). As for `CC(C)NCC(O)c1ccc(O)c(O)c1` (stereo not given), the “viability (% of control)” value was 110% (inactive).

In the case of `CCC1(C)CC(=O)NC1=O` (stereo not given), the “viability (% of control)” value is 120% [at 92.2 µM] (inactive). For the molecule `C=Cc1c(C)c2cc3nc(cc4[nH]c(cc5nc(cc1[nH]2)C(C)=C5CCC(=O)O)c(CCC(=O)OC)c4C)[C@@]1(C)C3=CC=C(C(=O)OC)[C@H]1C(=O)OC`, the “viability (% of control)” value was 101% (inactive). As for `CCN1CCN(Cc2ccc(Nc3ncc(F)c(-c4cc(F)c5nc(C)n(C(C)C)c5c4)n3)nc2)CC1`, the Potency was 2.09 µM (active).

For the molecule `CC(C)N(CCCNC(=O)Nc1ccc(C(C)(C)C)cc1)C[C@H]1O[C@@H](n2ccc3c(N)ncnc32)[C@H](O)[C@@H]1O`, the “viability (% of control)” value is 97.9% (inactive). On to `CS(=O)(=O)c1ccc(-c2cnc(N)c(C(=O)Nc3ccccc3)n2)cc1`, for which the Potency is 5.9 µM (active). On to `N#Cc1ccc(NC(=O)Nc2ccccc2Br)c2n[nH]nc12`, for which the “viability (% of control)” value is 98% (inactive).
